Sampled rows, rich in hits. Any-hit rate of the full collection: about 3.8%.
rRNA inh HTS: selective bacterial rRNA inhibition in E. coli | E. coli WT GFP vs humanized-ribosome RFP mutants, fluorescence, 24 h; hits give low values; DMSO median 0, no signal -100 | GFP signal change (wild-type ribosome), % (concentration not given with the values) | 1.6% of 350,000 active | AID 720706;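 active = significant combined selectivity score with lowered wild-type GFP, culture density cut under 30%, mutant RFP and density less affected; inactive = any of these conditions unmet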
proKLK7 act: activates the human kallikrein-7 zymogen | P49862 | purified proKLK7, EDANS-DABCYL substrate fluorescence; 100% is mature enzyme control, 0% vehicle | activation, % at 7 µM | 0.9% of 370,000 active;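 active = activation above the mean of all tested compounds plus 3 SD, computed per campaign excluding outliers beyond control limits, cut at about 13% in these data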
Target sequence (P49862 whole entry, looked up): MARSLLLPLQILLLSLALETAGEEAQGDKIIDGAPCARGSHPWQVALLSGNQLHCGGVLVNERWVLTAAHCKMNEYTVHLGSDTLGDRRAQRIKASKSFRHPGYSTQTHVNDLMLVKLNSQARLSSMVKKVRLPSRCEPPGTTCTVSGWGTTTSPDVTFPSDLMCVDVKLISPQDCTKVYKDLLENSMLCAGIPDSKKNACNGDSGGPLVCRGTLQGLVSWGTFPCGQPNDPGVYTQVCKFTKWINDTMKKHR
ADAM10 inh: inhibitors of human ADAM10; AID 720582; O14672; 0.62% of 370,000 active; recombinant ADAM10, EDANS/DABCYL FRET peptide cleavage, 3 h; inhibition, % at 7 µM;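 active = inhibition above a per-campaign cutoff equal to the mean of compounds falling between control-based bounds plus 3 SD, cut at about 20% in these data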;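 note: 0% = DMSO wells while the 100% control is not disclosed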
FGF22 binding: binders of recombinant human FGF22 by thermal shift | SYPRO orange fluorescence; percent of sucrose octasulfate shift, DMSO zero | 1.5% of 340,000 active | Q9HCT0 | activity (Tm shift, normalised), % at 9.99 µM;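 active = mean Tm shift, scaled 0 neutral to 100 positive control, at about 1.3% or above, every replicate too, limit read from the data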
Target sequence (Q9HCT0 whole entry, looked up): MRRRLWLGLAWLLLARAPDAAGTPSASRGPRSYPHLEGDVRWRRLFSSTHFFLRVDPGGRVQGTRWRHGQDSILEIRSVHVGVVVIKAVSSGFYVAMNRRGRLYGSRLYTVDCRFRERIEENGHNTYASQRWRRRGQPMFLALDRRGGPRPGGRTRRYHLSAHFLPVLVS
ADAM17 inh: ADAM17 inhibition, QFRET primary screen | P78536 | recombinant ADAM17, EDANS/DABCYL FRET peptide cleavage | inhibition, % at 6.95 µM | 0.83% of 370,000 active | AID 720648;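 active = inhibition above the mean of compounds lying between control limits plus 3 SD, set per campaign, cut at about 8.5% in these data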;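 note: 0% = DMSO-only wells as the low control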
Starred values were filed as active, the others as inactive; / = no result shown.

SMILES | rRNA inh HTS | proKLK7 act | ADAM10 inh | FGF22 binding | ADAM17 inh
NC(=O)[C@H]1[C@@H]2C(=O)O[C@@H](c3ccccc3)[C@@H](c3ccccc3)N2[C@@H](c2ccc(O)cc2)[C@]12C(=O)Nc1ccc(C#CC3(O)CCCCCC3)cc12 | / | / | / | -0.2 | /
Cc1cc(C)[n+]2[nH]c(N)c(N=Nc3ccccc3)c2n1 | -28.4* | 0.3 | 2.4 | -0.1 | 2.5
O=C(Nc1ccccc1)N1CC(=O)N2[C@H](CO)[C@@H](c3ccc(-c4ccc(F)cc4)cc3)[C@@H]2C1 | -36.0 | / | / | / | /
CC1Cc2ccccc2N1S(=O)(=O)c1cnc(Cl)c(Br)c1 (stereo unspecified) | -26.8* | 0.5 | 8.6 | -0.2 | 1.7
Cc1nc(C(=O)N2CCc3c([nH]c4ccccc34)C2c2ccccn2)cs1 (stereo unspecified) | -19.7* | -0.3 | -4.3 | 0.1 | 0.6
O=C(COc1ccccc1)NNc1nc2ccccc2s1 | -27.5* | 0.0 | -2.3 | 0.1 | -2.7
O=C1CCCc2nc3c(cc21)C(O)Oc1c-3ccc2ccccc12 (stereo unspecified) | 7.3 | -1.6 | -24.8 | -0.1 | -9.1
COc1cc(NC(=O)c2cccc([N+](=O)[O-])c2)ccc1NC(=O)c1ccco1 | / | -0.2 | -4.1 | 44.0* | -3.8
COc1ccccc1C(=O)Nc1ccc(S(=O)(=O)N2CCc3ccccc32)cc1 | 2.0 | -0.4 | 5.7 | 0.1 | 3.1
Cn1c(Cl)c(/C=N/OC(=O)C(C)(C)C)c2ccccc21 | 9.0 | 0.5 | 5.1 | 0.2 | 1.1
CCOC(=O)c1sc2nc(CSc3ccccc3)nc(N3CCC(C(N)=O)CC3)c2c1C | -23.5 | -2.5 | -9.6 | -0.3 | -0.1
O=C(CSc1nnc(C2CC2)n1C1CC1)c1ccc(Br)s1 | -28.4* | 0.9 | -11.2 | 0.1 | -1.7
CCOc1ccc(N(CC(=O)NC(C(C)C)C(C)C)S(=O)(=O)c2ccc(OC)c(OC)c2)cc1 | -30.0* | 0.0 | 3.2 | 0.1 | 1.5
CC(=O)N1CCSc2ccc(S(=O)(=O)Nc3cccc(C)c3)cc21 | -23.2* | 0.2 | 4.2 | -0.1 | 3.9
CCCNC(=O)c1cc(C2CCCCN2C(=O)c2ccc3c(c2)CCO3)on1 (stereo unspecified) | -3.5 | -0.5 | -5.0 | 43.0* | -2.3
O=C(NNC(=S)Nc1ccc(Cl)c(Cl)c1)c1cccc([N+](=O)[O-])c1 | -53.1 | 0.2 | 13.1 | / | 6.3
CC(C)Sc1nnc(Cn2c(=O)sc3ccccc32)n1-c1ccccc1 | 4.5 | 0.5 | -3.0 | -0.3 | -2.1
C=CCC[C@H](Cc1ccc(F)cc1)C(=O)OC[C@H](Cc1c[nH]c2ccccc12)NC(=O)[C@@H](CC=C)CC(=O)N[C@@H](CO)Cc1ccccc1 | 6.9 | 0.2 | -2.3 | 0.3 | -4.3
O=S(=O)(Nc1cccc(-c2ccc(N3CCCCCC3)nn2)c1)c1cccc(F)c1 | -7.8 | 11.6 | 16.8 | -0.1 | 3.8
COc1ccc(CNc2nc(NCc3ccc(OC)c(OC)c3)n(C(=O)c3cccs3)n2)cc1OC | / | 199.4* | 18.2 | / | 7.1
O=C1CSc2ccc(S(=O)(=O)NCc3ccc(Cl)cc3)cc2N1 | -29.9* | 0.7 | 5.1 | 0.1 | -1.5
CN(CC(=O)NCCN1CCOCC1)S(=O)(=O)c1ccc(Cl)cc1 | 10.4 | -0.1 | -7.7 | 43.1* | 3.0
O=C(O)CCC(=O)Nc1ccc(C(=O)OCC(=O)c2ccc(Cl)cc2Cl)cc1 | -32.3 | -0.1 | -2.9 | 43.0* | -1.6
CO[C@@H]1CN(C)C(=O)c2ccc(NS(C)(=O)=O)cc2OC[C@@H](C)N(C(=O)NC(C)C)C[C@H]1C | 0.9 | / | / | 0.0 | /
O=C1CN(CCN2CC(=O)N(Cc3ccccc3)C(=O)C2)CC(=O)N1Cc1ccccc1 | 5.7 | 0.2 | 3.3 | 43.6* | -0.1
SMILES | rRNA inh HTS | proKLK7 act | ADAM10 inh | FGF22 binding | ADAM17 inh
CCC(=O)Nc1ccc2c(c1)C(=O)N(C)C[C@H](OC)[C@@H](C)CN(C(=O)C1CC1)[C@H](C)CO2 | 2.3 | / | / | 0.1 | /
FC(F)(F)c1cnc(N2CCCN(C(=S)Nc3ccccc3)CC2)c(Cl)c1 | -40.8* | -0.4 | 9.8 | -0.3 | 0.3
COc1ccc(CNS(=O)(=O)c2ccc3c(c2)NC(=O)C(C)S3)cc1 (stereo unspecified) | -19.1* | -0.4 | 1.8 | -0.1 | -3.4
COC(=O)CC1C(=O)NCCN1C(=S)NC(=O)C(c1ccccc1)c1ccccc1 (stereo unspecified) | -25.9* | 0.1 | 3.5 | 0.0 | -0.2
C[C@@H]1CN([C@@H](C)CO)S(=O)(=O)c2ccc(-c3ccccc3)cc2O[C@H]1CN(C)C(=O)C1CCC1 | -14.4 | / | / | / | /
Cn1c(N)c(C(=O)COC(=O)CSc2ccccc2)c(=O)n(C)c1=O | -17.6* | -0.1 | 3.8 | 0.1 | 0.9
CC(CCc1ccccc1)NC(=O)CN(C)Cc1ccccc1F (stereo unspecified) | -29.2* | 0.4 | 8.8 | 0.2 | 1.5
Nc1c(C(=O)O)cnc2c(-c3ccc(Cl)cc3)cnn12 | -33.0 | -0.4 | -62.6 | 0.3 | -19.4
